Rce1 inhib: inhibitors of yeast Ras-converting enzyme. yeast membranes, quenched prenylated peptide cleavage fluorescence. Q03530. calls only. actives 0.27% (n = 290,000);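 active means fall in fluorescence gain of 50% or more versus controls, with final raw signal at or below 3038400; inconclusive means same 50% fall but final raw signal above 3038400; inactive means fall in fluorescence gain under 50%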;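 further: plate controls were neutral control wells for no effect and wells lacking membranes for full effect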
Target sequence (Q03530 whole entry, looked up): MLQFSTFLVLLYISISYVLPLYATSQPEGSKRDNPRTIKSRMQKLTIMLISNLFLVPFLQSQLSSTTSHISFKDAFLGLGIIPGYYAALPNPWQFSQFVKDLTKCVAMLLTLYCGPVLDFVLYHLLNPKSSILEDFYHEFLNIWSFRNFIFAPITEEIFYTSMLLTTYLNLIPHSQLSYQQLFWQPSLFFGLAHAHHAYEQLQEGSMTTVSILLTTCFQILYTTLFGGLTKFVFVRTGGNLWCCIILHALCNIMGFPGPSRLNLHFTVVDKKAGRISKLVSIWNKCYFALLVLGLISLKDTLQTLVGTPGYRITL
C2C12 statin: protects C2C12 myotubes from simvastatin toxicity. ATP luminescence, 48 h; scaled: DMSO 0, geranylgeraniol control 100. actives 0.78% (n = 330,000). AID 602340. rescue of ATP level, % at 7.49 µM;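 active means mean ATP rescue above about 67%, or every replicate alone reaching that limit, limit read from the data, passing the limit was not always enough; inconclusive means no clear call, values can overlap the other calls; inactive means mean under the limit and some replicate under it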;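 further: myotubes were challenged with 10 µM simvastatin during compound exposure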
PGC1a acetyl inh: PGC1a acetylation modulation, inhibitor mode. U2OS PGC1a acetylation, AlphaScreen anti-acetyl-lysine; with virally co-expressed GCN5 acetyltransferase. inhibition, % at 15.6 µM. actives 0.17% (n = 350,000). AID 651687;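 active means every replicate shows inhibition of at least 40%; inconclusive means mean inhibition at least 40% but some replicate below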;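 further: 0% = neutral control wells and 100% = positive control wells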
AI-2 QS modul: modulates the Vibrio harveyi AI-2 quorum sensing system; Vibrio harveyi JMH597 AI-2 luminescence/OD600 ratio, 9 h; hits give low values; strain lacks LuxN and CqsS sensors; 0 = neutral-control median; activity change, % at 7.5 µM; actives 0.4% (n = 300,000); in the data active means activity change below about -75%, passing the limit was not always enough; inconclusive means no clear call, values can overlap the other calls;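 further: luminescence divided by OD600 gain over 9 h not by final OD600 alone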
HIF activator: HIF pathway transcriptional activation; actives 0.32% (n = 300,000); U2OS HRE-luciferase reporter, luminescence; normalized: DMSO 0%, desferrioxamine 100%; activation, % at 7.5 µM (by protocol); AID 1910;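 active means mean activation of at least 10% of the iron chelator positive control signal, with at least half of replicates also reaching 10%; inconclusive means mean and replicate majority disagree about reaching 10%; inactive means mean and most replicates under 10%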
* hit, by the source's call; i = inactive; ? = inconclusive; · = no result given; + = active, no number. The list is not random: actives were taken first. Their share in the collection is about 1.3%.

SMILES	Rce1 inhib	C2C12 statin	PGC1a acetyl inh	AI-2 QS modul	HIF activator
CO[C@@H]1CN(C)C(=O)c2cc(NC(=O)c3ccccc3)ccc2OC[C@H](C)N(CC2CC2)C[C@H]1C	·	8.8	-0.3	·	·
CCOC(=O)c1sc2nc(SCC(=O)NCc3ccco3)n(Cc3ccccc3)c(=O)c2c1C	i	·	·	13.4	0.3
CCOc1ccc(CCNC(=O)C2CCCN(c3ncnc4c3nc3n4CCCCC3)C2)cc1 (configuration not stated)	i	75.9*	-26.9	5.8	0.3
O=C1c2ccccc2C(=O)N1Cc1nc2ccccc2c(=O)n1CCCn1ccnc1	i	·	5.2	15.9	·
COc1ccccc1-c1noc(-c2ccccc2C(=O)NCc2ccco2)n1	i	-9.9	6.7	7.1	0.9
Cc1cc(N2CC(C(=O)O)CC2=O)ccc1Br (configuration not stated)	i	75.6*	10.8	32.2	0.3
COc1ccccc1C(=O)NNC(=O)Cc1ccccc1	i	-1.5	·	18.3	1.6
Cc1ccc(N2CC(C(=O)NC3=NCCS3)CC2=O)cc1C (configuration not stated)	i	13.0	10.1	5.9	-0.5
COc1ccc(NC(=O)N(C)C[C@H]2OCc3cn(nn3)CCCC(=O)N([C@@H](C)CO)C[C@H]2C)cc1	·	-3.9	0.7	·	·
O=C(CCc1ccccc1)Nc1ccnn1C1CCN(C/C=C/c2ccccc2)CC1	i	2.6	-1.2	4.4	434.5*
CN1CCN(C(c2ccc(Cl)cc2)c2cc(Cl)c3cccnc3c2O)CC1 (configuration not stated)	i	-90.1	·	-121.9*	4.8
Cc1ccccc1NC(=O)CSc1ccc(-c2ccccn2)nn1	i	·	-0.9	0.4	-0.3
C[C@@H]1CN([C@H](C)CO)C(=O)c2cccc(NC(=O)c3ccncc3)c2O[C@H]1CN(C)Cc1ccccc1	·	17.9	-0.5	·	·
Cc1nnsc1NC(=O)OCc1ccc(C(F)(F)F)cc1	i	105.5*	7.8	13.4	-0.1
Cc1ccc(-c2n[nH]c(=S)n2/N=C/c2cccn2C)cc1	i	·	50.0*	26.0	-0.4
CC(C)NC(=O)N1C[C@H]2[C@@H](c3ccccc31)[C@@H](CO)N2C(=O)c1ccccc1	·	-8.0	0.4	·	·
CCCC#Cc1ccc(CC[C@H]2O[C@H]3CC[C@@H](CO)O[C@H]3C[C@@H]2n2cc(C(C)(C)O)nn2)cc1	·	·	6.8	·	·
Cc1cnc(C(=O)Nc2nccs2)cn1	i	100.6*	5.2	19.6	1.6
CC(=O)Nc1nc(NCc2ccccc2Cl)n(-c2ccccc2)n1	i	9.7	-2.3	10.4	0.0
COc1cccc(CN2CCC(CO)(CC3CCCCO3)CC2)c1 (configuration not stated)	i	8.8	99.9*	5.1	-0.1
CCCSC1=C(C#N)C(c2ccccc2C)CC(=O)N1 (configuration not stated)	i	133.8*	-5.5	21.5	-0.1
CCCC(=O)N1CC2(C1)CN(C(=O)CC)[C@@H](CO)c1c2c2ccc(OC)cc2n1C	·	·	1.9	·	·
Cc1ccc(NC(=O)c2ccccc2N(C)S(C)(=O)=O)cc1C	i	105.9*	-37.7	16.9	0.1
O=C(N/N=C/c1cc(O)ccc1Br)c1cccnc1	i	35.7	·	?	13.6*
Cc1ccc(-c2nc(SCC(=O)N(C)C3CCS(=O)(=O)C3)[nH]c2-c2ccc(C)cc2)cc1 (configuration not stated)	+	-3.3	0.7	32.1	-0.4
SMILES	Rce1 inhib	C2C12 statin	PGC1a acetyl inh	AI-2 QS modul	HIF activator
O=C(c1cccc2ccccc12)N1CCN(c2ccc([N+](=O)[O-])c(NCc3ccco3)c2)CC1	i	·	6.5	11.7	-0.1
C[C@H](CO)N1C[C@H](C)[C@H](CN(C)C(=O)Nc2ccccc2)Oc2c(cccc2N(C)C)C1=O	·	19.1	1.5	·	·
CNC(=O)C1CC(=O)N(c2ccc(OCC(=O)N3CCCC3)cc2)C1 (configuration not stated)	i	1.7	·	24.2	28.6*
Nc1c(C(=O)Nc2ccccc2)sc2nc(N3CCOCC3)c3c(c12)CCCC3	·	-7.1	7.1	·	·
O=C(CSc1nc2ccccc2c(=O)n1CC1CCCO1)NCC1CCCO1 (configuration not stated)	i	-2.4	1.1	17.5	-1.2
O=C(CN1CCOCC1)N[C@@H]1CC[C@H](CCNC(=O)Nc2cc(F)ccc2F)O[C@H]1CO	·	-9.5	-2.5	·	·
O=C(COc1cccc2ccccc12)Nc1cc(Cl)ccc1C(=O)O	i	-15.7	·	16.9	-0.8
COc1ccccc1-c1ccc2c(c1)O[C@@H](CN(C)Cc1ccc3c(c1)OCO3)[C@@H](C)CN([C@H](C)CO)S2(=O)=O	·	-21.6	-64.4	·	·
CCN1C(=O)/C(=C2/C=Cc3ccccc3N2C)OC1=S	i	117.9*	5.6	8.8	4.2
[O-][n+]1onc2c1CCc1nnc(-c3ccccc3)cc1-2	i	·	12.2	13.7	-0.6
Cc1cc(C)n(CC(O)COc2cccc(OCC(O)Cn3nc(C)cc3C)c2)n1 (configuration not stated)	i	91.0*	2.0	-0.4	-0.2
CCn1cc([N+](=O)[O-])c(C(=O)NCc2ccc3c(c2)OCO3)n1	·	2.3	42.5*	·	-0.6
O=C(C1CCC1)N1CC2(C1)[C@H](c1ccccc1)[C@@H](CO)N2Cc1ccccc1F	·	·	-18.9	·	·
CC(=O)C[C@@H](O)CC(=O)[C@@H]1OC(=O)CCCCCCCCc2ccccc21	·	124.6*	7.9	·	·
C[C@@H]1CCCCO[C@H](CN(C)CC2CC2)[C@H](C)CN([C@@H](C)CO)C(=O)c2cc(NS(=O)(=O)c3ccccc3)ccc2O1	·	·	-3.0	·	·
COCc1c(C(=O)N/N=C(\C)c2ccc(Cl)s2)nnn1-c1nonc1N	i	-39.1	·	-6.6	29.2*
Cc1ccccc1C(=O)N1CCN(c2ccc(NC(=O)c3ccc([N+](=O)[O-])o3)cc2)CC1	·	166.6*	·	·	-2.1
O=C(OCC(=O)N1CCOCC1)c1ccccc1SCC(=O)N1CCCC1	i	118.4*	2.9	3.7	-0.1
CCOC(=O)C1=C(C)NC(C)=C(C(=O)OCC)C1C(=O)OCC(N)=O	i	5.0	-8.7	16.2	0.1
C=CCOc1ccc(Br)cc1/C=N/O	i	126.0*	-5.1	11.8	-0.4
NC(=O)NC(=O)CSc1nc(-c2ccccc2)c(-c2ccccc2)n1CC1CCCO1 (configuration not stated)	i	139.5*	1.3	6.3	-0.2
CCN(CC)CCN(Cc1cc2cc3c(cc2[nH]c1=O)OCO3)C(=S)NCc1ccco1	+	·	·	20.6	-1.4
COc1ccccc1-n1nnnc1SCC(=O)Nc1ccccn1	i	72.3*	3.9	1.9	0.0

Screening data as filed in PubChem.
